Screen size: about 5,500 compounds; about 2,000 (36%) were called active. Not shown: some 18% with an inconclusive outcome. Cut-off read from the data, not from the text of the source: active = normalized growth mostly below about 0.91 (no sharp cut-off); inconclusive = no clear call, values can overlap the other calls; inactive = mostly above about 0.92. Some of the results follow.
Test: chemical genetic growth profiling, strain panel (AID 1159580);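 note: tested at 20 µM; growth read once vehicle control cultures reached saturation at 30 °C; 1 = growth at the plate median or of vehicle wells; lower values mean less growth of the strain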
Details: growth OD

Measured: normalized growth

O=c1cc(-c2cc(O)c(O)c(O)c2)oc2cc(O)cc(O)c12
inactive: S. cerevisiae deletion strains, locus YJR075W, strain HOC1, hits give low values 1.02 | S. cerevisiae deletion strains, locus YKL009W, strain mrt4, hits give low values 0.99 | S. cerevisiae deletion strains, locus YKL068W, hits give low values 0.962 | S. cerevisiae deletion strains, locus YKL085W, strain MDH1 (second series), hits give low values 0.996 | S. cerevisiae deletion strains, locus YKL085W, strain MDH1, hits give low values 0.996 | S. cerevisiae deletion strains, locus YKL160W, strain elf1, hits give low values 0.934 | S. cerevisiae deletion strains, locus YKL190W, strain CNB1, hits give low values 0.992 | S. cerevisiae deletion strains, locus YKR001C, strain vps1, hits give low values 0.986 | S. cerevisiae deletion strains, locus YKR026C, strain gcn3, hits give low values 1.01 | S. cerevisiae deletion strains, locus YKR091W, strain srl3, hits give low values 1.01 | S. cerevisiae deletion strains, locus YLL001W, strain dnm1, hits give low values 0.961 | S. cerevisiae deletion strains, locus YLL026W, hits give low values 1.01 | S. cerevisiae deletion strains, locus YLL041C, strain sdh2, hits give low values 1 | S. cerevisiae deletion strains, locus YLR027C, strain aat2, hits give low values 0.974 | S. cerevisiae deletion strains, locus YLR039C, strain RIC1, hits give low values 0.966 | S. cerevisiae deletion strains, locus YLR058C, strain SHM2, hits give low values 0.999 | S. cerevisiae deletion strains, locus YLR102C, strain apc9, hits give low values 0.995 | S. cerevisiae deletion strains, locus YLR113W, strain HOG1, hits give low values 0.998 | S. cerevisiae deletion strains, locus YLR221C, strain rsa3, hits give low values 0.928 | S. cerevisiae deletion strains, locus YLR258W, strain gsy2, hits give low values 0.967 | S. cerevisiae deletion strains, locus YLR262C, strain YPT6 (second series), hits give low values 0.905 | S. cerevisiae deletion strains, locus YLR262C, strain YPT6, hits give low values 1.05 | S. cerevisiae deletion strains, locus YLR268W, strain sec22, hits give low values 0.976 | S. cerevisiae deletion strains, locus YLR320W, strain mms22, hits give low values 0.897 | S. cerevisiae deletion strains, locus YLR330W, strain CHS5, hits give low values 0.994 | S. cerevisiae deletion strains, locus YLR342W, strain FKS1 (second series), hits give low values 0.986 | S. cerevisiae deletion strains, locus YLR342W, strain FKS1, hits give low values 0.964 | S. cerevisiae deletion strains, locus YLR357W, strain rsc2, hits give low values 0.856 | S. cerevisiae deletion strains, locus YLR370C, strain arc18, hits give low values 0.924 | S. cerevisiae deletion strains, locus YLR371W, strain rom2, hits give low values 0.985 | S. cerevisiae deletion strains, locus YLR384C, strain iki3, hits give low values 0.993 | S. cerevisiae deletion strains, locus YLR418C, strain cdc73, hits give low values 1.02 | S. cerevisiae deletion strains, locus YML016C, strain PPZ1, hits give low values 0.994 | S. cerevisiae deletion strains, locus YML032C, strain rad52, hits give low values 0.999 | S. cerevisiae deletion strains, locus YML120C, strain ndi1, hits give low values 0.948 | S. cerevisiae deletion strains, locus YML124C, strain tub3, hits give low values 0.998 | S. cerevisiae deletion strains, locus YMR058W, strain fet3, hits give low values 0.941 | S. cerevisiae deletion strains, locus YMR078C, strain ctf18, hits give low values 0.998 | S. cerevisiae deletion strains, locus YMR125W, strain sto1, hits give low values 1.03 | S. cerevisiae deletion strains, locus YMR129W, hits give low values 1.01 | S. cerevisiae deletion strains, locus YMR205C, strain PFK2, hits give low values 0.961 | S. cerevisiae deletion strains, locus YMR223W, strain ubp8, hits give low values 0.964 | S. cerevisiae deletion strains, locus YMR231W, strain pep5, hits give low values 1 | S. cerevisiae deletion strains, locus YMR263W, strain SAP30, hits give low values 0.999 | S. cerevisiae deletion strains, locus YMR307W, strain GAS1, hits give low values 1.09 | S. cerevisiae deletion strains, locus YNL067W, strain RPL9B, hits give low values 1.01 | S. cerevisiae deletion strains, locus YNL071W, strain lat1, hits give low values 0.979 | S. cerevisiae deletion strains, locus YNL128W, strain TEP1, hits give low values 0.953 | S. cerevisiae deletion strains, locus YNL183C, strain NPR1, hits give low values 0.966 | S. cerevisiae deletion strains, locus YNL233W, strain BNI4, hits give low values 1.01 | S. cerevisiae deletion strains, locus YNL248C, strain rpa49, hits give low values 1.02 | S. cerevisiae deletion strains, locus YNL250W, strain rad50, hits give low values 0.966 | S. cerevisiae deletion strains, locus YNL271C, strain bni1, hits give low values 0.978 | S. cerevisiae deletion strains, locus YNL298W, strain CLA4, hits give low values 0.985 | S. cerevisiae deletion strains, locus YNL307C, strain MCK1, hits give low values 1.01 | S. cerevisiae deletion strains, locus YNL322C, strain KRE1 (second series), hits give low values 0.991 | S. cerevisiae deletion strains, locus YNR049C, strain mso1, hits give low values 1.01 | S. cerevisiae deletion strains, locus YNR052C, strain pop2, hits give low values 0.999 | S. cerevisiae deletion strains, locus YOL006C, strain TOP1, hits give low values 1.08 | S. cerevisiae deletion strains, locus YOL012C, strain htz1 0.547 | S. cerevisiae deletion strains, locus YOL147C, strain pex11, hits give low values 1.01 | S. cerevisiae deletion strains, locus YOR001W, strain rrp6, hits give low values 0.987 | S. cerevisiae deletion strains, locus YOR061W, strain CKA2, hits give low values 0.997 | S. cerevisiae deletion strains, locus YOR069W, strain VPS5, hits give low values 1 | S. cerevisiae deletion strains, locus YOR070C, strain gyp1, hits give low values 0.962 | S. cerevisiae deletion strains, locus YOR080W, strain dia2, hits give low values 0.993 | S. cerevisiae deletion strains, locus YOR083W, strain WHI5, hits give low values 0.916 | S. cerevisiae deletion strains, locus YOR106W, strain vam3, hits give low values 0.926 | S. cerevisiae deletion strains, locus YOR136W, strain idh2, hits give low values 0.995 | S. cerevisiae deletion strains, locus YOR144C, strain elg1, hits give low values 1.01 | S. cerevisiae deletion strains, locus YOR184W, strain ser1, hits give low values 1.01 | S. cerevisiae deletion strains, locus YOR231W, strain MKK1, hits give low values 1.04 | S. cerevisiae deletion strains, locus YOR265W, strain rbl2, hits give low values 0.99 | S. cerevisiae deletion strains, locus YOR270C, strain vph1, hits give low values 0.888 | S. cerevisiae deletion strains, locus YOR290C, strain snf2, hits give low values 0.942 | S. cerevisiae deletion strains, locus YOR316C, strain cot1, hits give low values 0.987 | S. cerevisiae deletion strains, locus YPL051W, strain arl3, hits give low values 0.931 | S. cerevisiae deletion strains, locus YPL055C, strain LGE1, hits give low values 1.03 | S. cerevisiae deletion strains, locus YPL078C, strain atp4, hits give low values 0.98 | S. cerevisiae deletion strains, locus YPL106C, strain sse1, hits give low values 0.929 | S. cerevisiae deletion strains, locus YPL240C, strain hsp82, hits give low values 1.01 | S. cerevisiae deletion strains, locus YPL256C, strain CLN2, hits give low values 1.06 | S. cerevisiae deletion strains, locus YPR119W, strain clb2, hits give low values 1.01 | S. cerevisiae deletion strains, locus YPR141C, strain kar3, hits give low values 0.971 | S. cerevisiae deletion strains, locus YPR163C, strain tif3, hits give low values 0.988 | S. cerevisiae deletion strains, locus YPR167C, strain met16, hits give low values 1.01 | S. cerevisiae deletion strains, strain wtn01, hits give low values 1 | S. cerevisiae strains, strain wild type, hits give low values 0.996
active: S. cerevisiae deletion strains, locus YNL209W, strain ssb2, hits give low values 0.875
